Reference: the supplement of paper PMC6992640
± gives the standard deviation of the averaged measurements.

What was measured:
Test in all cases: cell viability (% of vehicle); higher = less cytotoxic
Details in all cases: 10 µM; 72 h
HCI01 = tested on: HCI01 (cells of a triple-negative basal-like breast cancer xenograft)
HCI03 = tested on: HCI03 (cells of an ER-positive luminal breast cancer xenograft)
HCI09 = tested on: HCI09 (cells of a triple-negative luminal androgen receptor type breast cancer xenograft)
HCI11 = tested on: HCI11 (cells of an ER-positive luminal breast cancer xenograft)
HCI13 = tested on: HCI13 (cells of an ER-positive luminal breast cancer xenograft)
HCI16 = tested on: HCI16 (cells of a triple-negative basal-like breast cancer xenograft)
UCD52 = tested on: UCD52 (cells of a triple-negative basal-like breast cancer xenograft)
WHIM2 = tested on: WHIM2 (cells of a triple-negative basal-like breast cancer xenograft)
WHIM30 = tested on: WHIM30 (cells of a triple-negative basal-like breast cancer xenograft)
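Further: PDX cells carrying CMV promoter-driven luciferase, viability read as total photon flux per second by IVIS imaging following D-luciferin, vehicle control 0.1% DMSO.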

CC(=O)NC(CS)C(=O)O (configuration not stated) [Acetylcysteine]
cell viability (HCI01): 91.6 ± 7.3
cell viability (HCI03): 113
cell viability (HCI09): 94.3 ± 16
cell viability (HCI11): 90
cell viability (HCI13): 97.3 ± 27
cell viability (HCI16): 118
cell viability (UCD52): 89.98 ± 0.47
cell viability (WHIM2): 124 ± 1.8
cell viability (WHIM30): 96.8 ± 14

CC(C)NCC(O)c1ccc(NS(C)(=O)=O)cc1.Cl (configuration not stated) [Sotalol]
cell viability (HCI01): 120 ± 11
cell viability (HCI03): 116
cell viability (HCI09): 105 ± 37
cell viability (HCI11): 103
cell viability (HCI13): 103 ± 5.8
cell viability (HCI16): 105
cell viability (UCD52): 85.2 ± 2.1
cell viability (WHIM2): 101 ± 13
cell viability (WHIM30): 118 ± 17

COc1cc(C2c3cc4c(cc3C(OC3OC5COC(C)OC5C(O)C3O)C3COC(=O)C23)OCO4)cc(OC)c1O (configuration not stated) [Etoposide]
cell viability (HCI01): 103 ± 7.8
cell viability (HCI03): 94.2
cell viability (HCI09): 90 ± 4.5
cell viability (HCI11): 89.4
cell viability (HCI13): 84 ± 3
cell viability (HCI16): 69.7
cell viability (UCD52): 120 ± 4.3
cell viability (WHIM2): 91.8 ± 6
cell viability (WHIM30): 95.3 ± 21

Cc1cccc(Nc2ccccc2C(=O)O)c1C [Mefenamic Acid]
cell viability (HCI01): 103 ± 23
cell viability (HCI03): 102
cell viability (HCI09): 118 ± 43
cell viability (HCI11): 98.1
cell viability (HCI13): 113 ± 6.7
cell viability (HCI16): 90.9
cell viability (UCD52): 94.4 ± 5.6
cell viability (WHIM2): 109 ± 6
cell viability (WHIM30): 112 ± 1.5

CC(=O)N1CCN(c2ccc(OCC3COC(Cn4ccnc4)(c4ccc(Cl)cc4Cl)O3)cc2)CC1 (configuration not stated) [Ketoconazole]
cell viability (HCI01): 188 ± 14
cell viability (HCI03): 143
cell viability (HCI09): 36.4 ± 2.8
cell viability (HCI11): 102
cell viability (HCI13): 76 ± 1.8
cell viability (HCI16): 122
cell viability (UCD52): 55.8 ± 5.3
cell viability (WHIM2): 172 ± 25
cell viability (WHIM30): 122 ± 10

CC(C=CC1=C(C)CCCC1(C)C)=CC=CC(C)=CC(=O)O [Isotretinoin]
cell viability (HCI01): 139 ± 2
cell viability (HCI03): 109
cell viability (HCI09): 91.69 ± 0.3
cell viability (HCI11): 122
cell viability (HCI13): 119 ± 3.2
cell viability (HCI16): 105
cell viability (UCD52): 190 ± 2.4
cell viability (WHIM2): 91.5 ± 10
cell viability (WHIM30): 142.94 ± 0.0078

NCCCCCC(=O)O [(6-)ε-Aminocaproic acid]
cell viability (HCI01): 67.8 ± 37
cell viability (HCI03): 136
cell viability (HCI09): 90 ± 16
cell viability (HCI11): 79.6
cell viability (HCI13): 104 ± 5
cell viability (HCI16): 101
cell viability (UCD52): 77.2 ± 5.2
cell viability (WHIM2): 101 ± 24
cell viability (WHIM30): 155 ± 23

O=C(NC(Cc1cc(=O)[nH]c2ccccc12)C(=O)O)c1ccc(Cl)cc1 (configuration not stated) [Rebamipide]
cell viability (HCI01): 92.4 ± 31
cell viability (HCI03): 129
cell viability (HCI09): 88.63 ± 0.71
cell viability (HCI11): 97
cell viability (HCI13): 117 ± 5.6
cell viability (HCI16): 102
cell viability (UCD52): 100 ± 6.4
cell viability (WHIM2): 86.2 ± 10
cell viability (WHIM30): 115 ± 8.9

Cc1ccccc1C(OCCN(C)C)c1ccccc1.O=C(O)CC(O)(CC(=O)O)C(=O)O (configuration not stated) [Orphenadrine Citrate]
cell viability (HCI01): 145 ± 33
cell viability (HCI03): 130
cell viability (HCI09): 104 ± 1.3
cell viability (HCI11): 90.9
cell viability (HCI13): 108 ± 15
cell viability (HCI16): 138
cell viability (UCD52): 68.3 ± 6.3
cell viability (WHIM2): 83.3 ± 17
cell viability (WHIM30): 100 ± 7.5

COc1ccc(CC2c3cc(OC)c(OC)cc3CC[N+]2(C)CCC(=O)OCCCCCOC(=O)CC[N+]2(C)CCc3cc(OC)c(OC)cc3C2Cc2ccc(OC)c(OC)c2)cc1OC.O=S(=O)([O-])c1ccccc1.O=S(=O)([O-])c1ccccc1 (configuration not stated) [Cisatracurium Besylate]
cell viability (HCI01): 177 ± 73
cell viability (HCI03): 129
cell viability (HCI09): 102 ± 17
cell viability (HCI11): 109
cell viability (HCI13): 80.4 ± 3.9
cell viability (HCI16): 129
cell viability (UCD52): 119 ± 6.3
cell viability (WHIM2): 65.1 ± 7.3
cell viability (WHIM30): 120 ± 7

CCC1OC(=O)C(C)C(OC2CC(C)(OC)C(O)C(C)O2)C(C)C(OC2OC(C)CC(N(C)C)C2O)C(C)(O)CC(C)C(=O)C(C)C(O)C1(C)O (configuration not stated) [Erythromycin]
cell viability (HCI01): 106 ± 13
cell viability (HCI03): 101
cell viability (HCI09): 96.7 ± 12
cell viability (HCI11): 92.7
cell viability (HCI13): 77.2 ± 9.7
cell viability (HCI16): 113
cell viability (UCD52): 95 ± 17
cell viability (WHIM2): 118 ± 36
cell viability (WHIM30): 167.6 ± 0.38

Cc1ncc(CO)c(CO)c1O.Cl [Pyridoxine HCl]
cell viability (HCI01): 89.2 ± 31
cell viability (HCI03): 121
cell viability (HCI09): 90.1 ± 4.5
cell viability (HCI11): 91.9
cell viability (HCI13): 117 ± 18
cell viability (HCI16): 107
cell viability (UCD52): 99.9 ± 5.3
cell viability (WHIM2): 86.6 ± 2.4
cell viability (WHIM30): 100 ± 3.4

CCC(C)C(=O)OC1CC(C)C=C2C=CC(C)C(CCC3CC(O)CC(=O)O3)C21 (configuration not stated) [Lovastatin]
cell viability (HCI01): 119 ± 27
cell viability (HCI03): 115
cell viability (HCI09): 88.2 ± 12
cell viability (HCI11): 181
cell viability (HCI13): 131 ± 14
cell viability (HCI16): 142
cell viability (UCD52): 50.7 ± 5.3
cell viability (WHIM2): 71.5 ± 6.6
cell viability (WHIM30): 93.17 ± 0.92

CCOC(=O)C1=C[C@]2(CC)CCCN3CCc4c(n1c1ccccc41)[C@@H]32 [Vinpocetine]
cell viability (HCI01): 107 ± 21
cell viability (HCI03): 108
cell viability (HCI09): 94.4 ± 14
cell viability (HCI11): 106
cell viability (HCI13): 88.5 ± 11
cell viability (HCI16): 112
cell viability (UCD52): 110 ± 9
cell viability (WHIM2): 93.4 ± 7.8
cell viability (WHIM30): 125 ± 11

CC(C)(C)C(=O)C(Oc1ccc(Cl)cc1)n1ccnc1 (configuration not stated) [Climbazole]
cell viability (HCI01): 152 ± 37
cell viability (HCI03): 115
cell viability (HCI09): 89.7 ± 16
cell viability (HCI11): 98.8
cell viability (HCI13): 86.4 ± 8.3
cell viability (HCI16): 131
cell viability (UCD52): 96 ± 10
cell viability (WHIM2): 121 ± 6.3
cell viability (WHIM30): 120 ± 8.6

Cl.NCCCC(N)(C(=O)O)C(F)F.O (racemic) [DL-α-Difluoromethylornithine (hydrochloride hydrate)]
cell viability (HCI01): 94.2 ± 12
cell viability (HCI03): 94
cell viability (HCI09): 92.3 ± 10
cell viability (HCI11): 65.9
cell viability (HCI13): 80.9 ± 5.2
cell viability (HCI16): 99.2
cell viability (UCD52): 85.3 ± 3.9
cell viability (WHIM2): 91.9 ± 5.5
cell viability (WHIM30): 97.1 ± 3.2

CCOc1cc(N)c(Cl)cc1C(=O)NCC1CN(Cc2ccc(F)cc2)CCO1.O=C(O)CC(O)(CC(=O)O)C(=O)O (configuration not stated) [Mosapride Citrate]
cell viability (HCI01): 138 ± 14
cell viability (HCI03): 110
cell viability (HCI09): 83.1 ± 9.6
cell viability (HCI11): 116
cell viability (HCI13): 103 ± 23
cell viability (HCI16): 118
cell viability (UCD52): 106 ± 2.8
cell viability (WHIM2): 82.6 ± 16
cell viability (WHIM30): 136 ± 5.5

CC1(O)CC(c2nc(-c3ccc4ccc(-c5ccccc5)nc4c3)c3c(N)nccn23)C1 (configuration not stated) [Linsitinib]
cell viability (HCI01): 112 ± 1.2
cell viability (HCI03): 109
cell viability (HCI09): 73.3 ± 39
cell viability (HCI11): 76.3
cell viability (HCI13): 38.6 ± 4
cell viability (HCI16): 127
cell viability (UCD52): 71.6 ± 2.8
cell viability (WHIM2): 102 ± 11
cell viability (WHIM30): 126 ± 12
